The values below come from PubChem BioAssay AID2284078 (EPA ToxCast).

The structures appear in SMILES notation. Activity calls are given as the source filed them. The calls were made as follows: active = hit-call score of the fitted dose curve at least 0.9, where 1 is the maximum; inactive = score below 0.9.

For orientation: AC50 means the midpoint of the concentration-response curve, whichever way the signal moves.

Sequence of human CHK1 (CHEK1) CAMK Kinase, CHEK1 (gene 1111) (O14757 whole entry, looked up): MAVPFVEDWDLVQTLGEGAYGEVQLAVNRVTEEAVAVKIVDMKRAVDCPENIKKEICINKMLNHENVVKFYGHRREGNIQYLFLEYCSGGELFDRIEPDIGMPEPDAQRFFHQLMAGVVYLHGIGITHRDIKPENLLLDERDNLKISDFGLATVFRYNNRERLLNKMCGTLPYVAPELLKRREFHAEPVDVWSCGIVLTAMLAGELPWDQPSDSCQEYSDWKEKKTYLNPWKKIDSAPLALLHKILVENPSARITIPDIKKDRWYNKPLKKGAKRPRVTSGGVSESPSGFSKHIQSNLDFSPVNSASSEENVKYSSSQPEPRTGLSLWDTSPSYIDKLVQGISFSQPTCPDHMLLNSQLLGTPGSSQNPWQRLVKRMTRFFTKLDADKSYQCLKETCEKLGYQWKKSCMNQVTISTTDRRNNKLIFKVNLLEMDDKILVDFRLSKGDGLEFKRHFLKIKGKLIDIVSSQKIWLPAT

This assay has as its target human CHK1 (CHEK1) CAMK Kinase, CHEK1 (gene 1111) (UniProt O14757). Description: ERF_TW_ENZ_hCHK1: Eurofins (ERF) Enzymatic Radiometric [10 uM ATP] KinaseProfiler LeadHunter Assay for human CHK1 (CHEK1) CAMK Kinase. As for the experimental part: ERF_TW_ENZ_hCHK1 is a biochemical, single-readout assay that uses extracted gene-proteins in a cell-free assay. Measurements were taken 0.5 hour after chemical dosing in a 96-well plate. See CHK1 Human CAMK Kinase Enzymatic Radiometric Assay [10 uM ATP], Panlabs.ERF_TW_ENZ_hCHK1 is an assay component calculated from the ERF_TW_ENZ_hCHK1 assay. It is designed to measure enzyme activity using a type of enzyme reporter as detected by scintillation counting with radiometry technology.Data from the assay component ERF_TW_ENZ_hCHK1 was analyzed at the assay endpoint, ERF_TW_ENZ_hCHK1, in the positive analysis fitting direction relative to DMSO as the negative control and baseline of activity. Using a type of enzyme reporter, loss-of-signal activity can be used to understand changes in enzymatic activity as they relate to gene CHEK1. To generalize the intended target to other relatable targets, this assay endpoint is annotated to the kinase intended target family, where the subfamily is serine/threonine kinase.
CHK1 (h) is incubated with 8 mM MOPS pH 7.0, 0.2 mM EDTA, 200 uM […], 10 mM MgAcetate and [gamma-33P]-ATP (specific activity and concentration as required). The reaction is initiated by the addition of the Mg/ATP mix. After incubation for 40 minutes at room temperature, the reaction is stopped by the addition of phosphoric acid to a concentration of 0.5%. An aliquot of the reaction is then spotted onto a filter and washed four times for 4 minutes in 0.425% phosphoric acid and once in methanol prior to drying and scintillation counting. Test Sample Requirements: Compound should be supplied in 100%DMSO. We require a stock solution at a concentration of at least 50x higher than the Final Assay Concentration of your cpd. A 10mM stock is also acceptable. When ordering fewer than 60 kinase assays, we need 120uL of 50x concentrated stock. For more than 60 assays, we need 420uL of 50xcc stock. Please apply the conversion if you provide 10mM stock solution or compounds in powder form (pre-weighed is required). From 50 cpds supplied as solids, the TAT will be extended.
`COc1cc(/C=C/C(=O)CC(=O)/C=C/c2ccc(O)c(OC)c2)ccc1O`: the AC50 is 2590 nM (active).

In the case of `O=C(/C=C/c1ccc(O)cc1)CC(=O)/C=C/c1ccc(O)cc1`, the AC50 is 2950 nM (active).

As for `COc1cc(CCC(=O)CC(=O)CCc2ccc(O)c(OC)c2)ccc1O`, the molecule was called inactive.
